The text below walks through data of PubChem BioAssay (NCATS).

Several values for one entry are separate records, joined by “and”; a condition that tells them apart may be missing. Equal entries are not always repeated. Inconclusive results are not listed. Activity calls are given as the source filed them. Unless noted, calls come from the whole dose curve; as a rule, active = well fitted curve in the direction sought with a large enough effect; inconclusive = small, poorly fitted or top-dose-only effect, or another doubt; inactive = no such curve, though single readings can be large; an effect the other way counts as inactive or inconclusive.

The nature of assay [1]: qHTS Assay for Lipid Storage Modulators (AID 1519; calls by dose curve; for activity change, negative = inhibition: % is set by controls: 0 for no effect and ±100 for the full control effect). As to conditions: Drosophila S3 cells, BODIPY lipid droplet/cell ratio, laser cytometry, cells loaded with oleic acid. The method, boiled down: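 Cells seeded at 5,000 per well were treated with compounds over a concentration series and loaded with oleic acid (400 uM, as added). Lipid droplet fluorescence (488 nm excitation, 500-530 nm channel) was read by laser-scanning cytometry and normalized to 20 uM Triacsin C.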

Assay [2] is described as follows: Cell Viability - LYMP2-006 (AID 978).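 Note: cells exposed to compound for 24 hours; % is set by controls: 0 for no effect and ±100 for the full control effect; nearly all actives have a fitted effect of over 60% in size.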 As to conditions: LYMP2-006 lymphoblastoid cell viability, qHTS; series mostly up to 92.2 µM. The method, boiled down: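 Human lymphoblastoid cells (LYMP2-006), 2500/well in complete medium, were treated with compound for 24 hr at 37 C. Cellular ATP was read by CellTiter-Glo luminescence after 30 min, and AC50 values came from Hill-equation fits of concentration-response data.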

Assay [3] can be described thus: Cell Viability - LYMP2-007 (AID 979).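 Note: cells exposed to compound for 24 h before reading; 0% = DMSO only and the negative end = 92 µM tetraoctylammonium bromide; nearly all actives have a fitted effect of over 60% in size.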 Particulars: LYMP2-007 lymphoblastoid cell viability; series mostly up to 92.2 µM. The method in brief: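 qHTS cytotoxicity: 2500 cells/well, 5 hr 37 C settle, compound 24 hr 37 C, CellTiter-Glo 30 min RT, luminescence. Decrease in ATP = toxicity. AC50 by standard Hill equation; tetraoctylammonium bromide positive control.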
The nature of assay [4]: Cell Viability - LYMP2-008 (AID 980). Note: % is set by controls: 0 for no effect and ±100 for the full control effect; nearly all actives have a fitted effect of over 60% in size. As to conditions: LYMP2-008 lymphoblastoid cell viability, qHTS; series mostly up to 92.2 µM. The method in brief: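 Luminescent ATP read-out (CellTiter-Glo, 30 min RT) after 24 hr compound exposure at 37 C of human lymphoblastoid cells in complete medium. Decrease in ATP taken as cytotoxicity; AC50 derived by standard Hill fit of qHTS concentration-response data.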

The nature of assay [5]: Cell Viability - LYMP2-012 (AID 982).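 Note: cellular ATP by luciferase luminescence where a drop means cytotoxicity; cells exposed to compound for one day before reading; 0% = DMSO only and full loss = 92 µM tetraoctylammonium bromide; nearly all actives have a fitted effect of over 55% in size.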 Particulars: LYMP2-012 lymphoblastoid cell viability qHTS; series mostly up to 92.2 µM. On the technique in general: Quantitative high-throughput screening tests each substance at several concentrations.
The nature of assay [6]: Cell Viability - LYMP2-014 (AID 983).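 Note: plate controls were DMSO only for no effect and 92 µM tetraoctylammonium bromide for full effect; nearly all actives have a fitted effect of over 50% in size.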 Particulars: LYMP2-014 lymphoblastoid cells, viability qHTS; series mostly up to 92.2 µM. The method, boiled down: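 2500 cells/well, 5 hr 37 C; cpd 24 hr 37 C, complete medium; CellTiter-Glo 30 min RT, luminescence; ATP loss = toxicity; AC50 via Hill eqn; tetraoctylammonium bromide positive control.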
A short description of assay [7]: Cell Viability - LYMP2-016 (AID 984).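 Note: cells exposed to compound for 24 hours at 37 °C; % is set by controls: 0 for no effect and ±100 for the full control effect; nearly all actives have a fitted effect of over 55% in size.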 Particulars: LYMP2-016 lymphoblastoid cell viability, qHTS; series mostly up to 92.2 µM. The method in brief:
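Human lymphoblastoid LYMP2-016 cells, 2500 per well, treated with compounds for 24 h at 37 C. Viability read as intracellular ATP by CellTiter-Glo luminescence after 30 min at room temperature; AC50 from Hill fits of concentration-response.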

A short description of assay [8]: Cell Viability - LYMP2-018 (AID 985).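 Note: plate controls were DMSO only for no effect and tetraoctylammonium bromide at 92 µM for full effect; nearly all actives have a fitted effect of over 50% in size.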 As to conditions: LYMP2-018 lymphoblastoid cells, viability (qHTS); series mostly up to 92.2 µM. The method in brief:
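2500 cells/well; 5 hr 37 C; cmpd 24 hr 37 C, complete medium; CellTiter-Glo 30 min RT; luminescence. Tetraoctylammonium bromide positive control. AC50 via Hill fit.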

Assay [9] is described as follows: Cell Viability - LYMP2-020 (AID 986).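 Note: plate controls were DMSO only for no effect and tetraoctylammonium bromide at 92 µM for full effect; nearly all actives have a fitted effect of over 55% in size.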 As to conditions: series mostly up to 92.2 µM. The method in brief: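 qHTS, 2500 cells/well; 5 hr then 24 hr compound exposure, 37 C; CellTiter-Glo luminescence after 30 min RT; ATP decrease taken as cytotoxicity; AC50 via Hill equation; tetraoctylammonium bromide positive control.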
Assay [10] in a line: Cell Viability - LYMP2-026 (AID 989). Note: % is set by controls: 0 for no effect and ±100 for the full control effect; nearly all actives have a fitted effect of over 50% in size. Particulars: LYMP2-026 lymphoblastoid cell viability, qHTS; series mostly up to 92.2 µM. The method, boiled down:
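qHTS cytotoxicity: 2500 cells/well, 5 hr 37 C, compound 24 hr 37 C, CellTiter-Glo 30 min RT, luminescence. Tetraoctylammonium bromide positive control. AC50 via standard Hill fit.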

Assay [11] can be described thus: Cell Viability - LYMP1-002 - Assay at 24 hr (AID 993). Note: % is set by controls: 0 for no effect and ±100 for the full control effect. As to conditions: LYMP1-002 lymphoblastoid cells viability; series mostly up to 92.2 µM. The method, boiled down: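 CellTiter-Glo luminescence (intracellular ATP) after 24 h compound exposure, 37 C, in LYMP1-002 human lymphoblastoid cells; decreased ATP taken as cytotoxicity. AC50 from standard Hill fit of concentration-response curves.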

The nature of assay [12]: Validation of Assay for Modulators of Lamin A Splicing (AID 1459; active = well fitted curve in the direction sought with a large enough effect in the signal ratio; the % refers to the signal ratio;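 note: cells exposed to compound for two days before reading; 0% is about no effect; ratio rise marks activators and ratio drop marks inhibitors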). Particulars: Lamin A splicing dual RFP/GFP fluorescence reporter; series mostly up to 9.22 µM. The method in brief:
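S3 HeLa stably expressing lamin A-EGFP splicing minigene and DsRed2, 600 cells/well in Opti-MEM with 2% FBS, treated 48 h at 37C; laser-scanning cytometry gives GFP/RFP total intensity ratio; ancitabine positive control, 0.5% DMSO vehicle.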

The target of assay [13] is DNA repair nuclease/redox regulator APEX1 (Homo sapiens) (UniProt P27695). Nature of the assay: qHTS Validation Assay for Inhibitors of the Human Apurinic/apyrimidinic Endonuclease 1 (APE1) (AID 1705;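 note: TAMRA fluorescence gain over two minutes as APE1 cuts a quenched THF abasic duplex; % is set by controls: 0 for no effect and ±100 for the full control effect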). As to conditions: purified APE1 endonuclease activity, fluorescence, titration; series mostly up to 57.1 µM. The method in brief:
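Fluorogenic double-stranded THF abasic-site substrate (5'-TAMRA/3'-BHQ-2), 50 nM final. Enzyme preincubated with compound 15 min at room temperature, then substrate added. Kinetic fluorescence (ex 525/em 598 nm) read three times at 60 s intervals; activity taken as third-minus-first read difference.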

The nature of assay [14]: Counterscreen for APE1 Inhibitors: Fluorescent Dye Displacement Validation Assay (AID 1707).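 Note: plate controls were ThO with dsDNA and no compound for no effect and ThO without dsDNA for full effect.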 As to conditions: fluorescent dye displacement from DNA; series mostly up to 57.1 µM. The method in brief:
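Loss of Thiazole Orange fluorescence marks promiscuous DNA binders. The dye (250 nM) is mixed with 50 nM abasic-site dsDNA in pH7.5 Tris buffer containing MgCl2, then compounds are added and emission is read once.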
On the technique in general: Counterscreens check selectivity or assay interference.

Assay [15] deals with Endonuclease 4 (Escherichia coli (strain K12)) (UniProt P0A6C1). The experiment in a line: Counterscreen for APE1 Inhibitors: qHTS Validation Assay for Inhibitors of Endonuclease IV (AID 1708). Note: % is set by controls: 0 for no effect and ±100 for the full control effect. As to conditions: E. coli endonuclease IV, DNA cleavage fluorescence; series mostly up to 57.1 µM. The method, boiled down: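 Read-out: fluorescence rise (ex 525/em 598 nm) from incision of a TAMRA/BHQ-2 double-stranded THF abasic-site substrate (50 nM), measured kinetically; third-minus-first read difference gave reaction progress. Enzyme 2 nM.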

Assay [16] in a line: qHTS for differential inhibitors of proliferation of Plasmodium falciparum line 7G8 (AID 1815).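 Note: parasite growth measured after three days of incubation; plate controls were vehicle wells for no effect and reference inhibitor wells for full effect.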 As to conditions: Plasmodium falciparum 7G8 proliferation inhibition; series mostly up to 28.7 µM.
The nature of assay [17]: qHTS for differential inhibitors of proliferation of Plasmodium falciparum line GB4 (AID 1816).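 Note: parasite growth measured after 72 h incubation; 0% = vehicle DMSO and -100% = reference inhibitor.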 As to conditions: series mostly up to 28.7 µM.
A short description of assay [18]: qHTS for differential inhibitors of proliferation of Plasmodium falciparum line 3D7 (AID 1876).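 Note: parasite growth measured after three days of culture; 0% = vehicle wells and -100% = reference inhibitor wells.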 Particulars: P. falciparum 3D7 proliferation inhibition; series mostly up to 28.7 µM.
Assay [19] in a line: qHTS for differential inhibitors of proliferation of Plasmodium falciparum line D10 (AID 1877).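 Note: parasites grown with compound for 72 h before DNA staining; plate controls were vehicle wells for no effect and reference inhibitor wells for full effect.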 Particulars: series mostly up to 28.7 µM.
Assay [20] is described as follows: qHTS for differential inhibitors of proliferation of Plasmodium falciparum line Dd2 (AID 1882).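 Note: compound exposure of 72 h on infected erythrocytes; plate controls were DMSO vehicle for no effect and 0.29 µM artemisinin for full effect; nearly all actives have a fitted effect of over 65% in size.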 Particulars: series mostly up to 28.7 µM. The method, boiled down: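 RBC culture, 0.3% parasitemia / 2.5% Hct final; cpd added by pin tool in DMSO; 72 h, 37 C, 5% CO2; lysis buffer + SYBR Green I, o/n RT dark; FI 485/535; norm. to artemisinin 0.29 uM and DMSO.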
The mark [21] stands for this setting: measured here: cell count channel max response.
Where [22] appears, read: measured here: lipid channel max response.

Chain of DNA repair nuclease/redox regulator APEX1 (Homo sapiens) (P27695 whole entry, looked up): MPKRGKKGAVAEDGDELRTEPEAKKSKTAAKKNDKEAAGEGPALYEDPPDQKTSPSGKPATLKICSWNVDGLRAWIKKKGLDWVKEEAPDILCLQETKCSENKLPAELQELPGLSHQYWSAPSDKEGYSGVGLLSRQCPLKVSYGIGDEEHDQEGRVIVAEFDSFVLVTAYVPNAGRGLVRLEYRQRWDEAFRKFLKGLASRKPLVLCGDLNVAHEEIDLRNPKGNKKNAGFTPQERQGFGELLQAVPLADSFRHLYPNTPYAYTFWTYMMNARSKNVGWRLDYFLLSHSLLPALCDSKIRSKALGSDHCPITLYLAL

On to `CN(C)CCN(Cc1ccc(Cl)cc1)c1ccccn1`, for which the activity change, negative = inhibition in assay [1] (at 25.7 µM (top of the series)) was -3.62% (inactive). Besides, the max response was -9.2% in assay [1] (setting [21]) and -15.8% in assay [1] (setting [22]).
The corresponding values for `NS(=O)(=O)c1cc(Cl)c(Cl)c(S(N)(=O)=O)c1` are -3.46% (inactive), -9.93% and -12.7%.
Consider `COc1ccc2ccc(=O)oc2c1CC=C(C)C`, for which the activity change, negative = inhibition in [1] (at 57.5 µM (top of the series)) was 9.52% (inactive). The max response in assay [1] (setting [21]) came to 4.48%; in assay [1] (setting [22]), 16.7%.
Regarding `CN[C@H]1[C@@H](O[C@@H]2[C@H](O[C@@H]3[C@@H](O)[C@@H](O)[C@@H](N=C(N)N)[C@@H](O)[C@@H]3N=C(N)N)O[C@H](C)[C@@]2(O)C=O)O[C@@H](CO)[C@@H](O)[C@H]1O`, in assay [1] (at 25.7 µM (top of the series)), the activity change, negative = inhibition was -5.41% (inactive). Also, the max response is 12.5% in [1] (setting [21]) and 7.05% in assay [1] (setting [22]).
Consider `Cc1cc2nc3c(=O)[nH]c(=O)nc-3n(CC(O)C(O)C(O)CO)c2cc1C` (stereo unspecified), for which the activity change, negative = inhibition in assay [1] (at 25.7 µM (top of the series)) is 0.295% (inactive); in assay [1] (at 57.5 µM (top of the series)), 10.9% (inactive) and -20.1% (inactive). Moreover, the max response is 2.32% and -7.87% and -11.2% in assay [1] (setting [21]); 0.677% and 3.75% and -34% in [1] (setting [22]).
Regarding `CCC(=C(CC)c1ccc(O)cc1)c1ccc(O)cc1`, the activity change, negative = inhibition in assay [1] (at 25.7 µM (top of the series)) was -5.29% (inactive). In addition, the max response is -17.8% in [1] (setting [21]) and -23.1% in [1] (setting [22]).
Take `CC(NCCc1ccc(O)cc1)C(O)c1ccc(O)cc1` (stereo unspecified): the activity change, negative = inhibition in assay [1] (at 57.5 µM (top of the series)) is 2.67% (inactive). Also, the values for the max response in assay [1] (setting [21]) and in assay [1] (setting [22]) were 13.6% and 20%, respectively.
For `CCC(c1ccc(O)cc1)C(CC)c1ccc(O)cc1` (stereo unspecified) the same measures were 9.03% (inactive), 10.5% and 25.1%.
`C=C1c2cccc(O)c2C(O)=C2C(=O)[C@@]3(O)C(O)=C(C(N)=O)C(=O)[C@@H](N(C)C)[C@@H]3[C@@H](O)[C@H]12`: the activity change, negative = inhibition in assay [1] (at 25.7 µM (top of the series)) is 1.55% (inactive). The max response is -8.47% in assay [1] (setting [21]) and -6.76% in assay [1] (setting [22]).
On to `C[C@@H]1C[C@H]2[C@@H]3CCC4=CC(=O)C=C[C@]4(C)[C@@]3(F)[C@@H](O)C[C@]2(C)[C@@]1(O)C(=O)CO`, for which the call in assay [2], in [3], in assay [4], in assay [5], in assay [6] and in assay [7] was inactive. The molecule was classed as inactive in assay [8], in assay [9], in assay [10] and in [11].
Turning to `CC1(C)OC2CC3C4CC(F)C5=CC(=O)C=CC5(C)C4C(O)CC3(C)[C@]2(C(=O)CO)O1` (stereo partly specified), the activity change, negative = inhibition in [1] (at 57.5 µM (top of the series)) was 6.59% (inactive). In addition, the figures for the max response in assay [1] (setting [21]) and in assay [1] (setting [22]) were 10.6% and 23.9%, respectively.
On to `OC(c1cc(C(F)(F)F)nc2c(C(F)(F)F)cccc12)C1CCCCN1` (stereo unspecified), for which, in [1] (at 57.5 µM (top of the series)), the activity change, negative = inhibition is 2.49% (inactive). Moreover, the max response in assay [1] (setting [21]) turned out to be 6.15%; in [1] (setting [22]), 10.3%.
As to `CS(=O)(=O)c1ccc(C2=C(c3ccccc3)C(=O)OC2)cc1`, the activity change, negative = inhibition in [1] (at 57.5 µM (top of the series)) is 14.5% (inactive). Further, the max response in assay [1] (setting [21]) was found to be 15.3%; in assay [1] (setting [22]) it was 35.2%.
With `Nc1ccn([C@@H]2O[C@H](CO)[C@@H](O)[C@H]2O)c(=O)n1`, the activity change, negative = inhibition in [1] (at 57.5 µM (top of the series)) is -3.18% (inactive). The max response in assay [1] (setting [21]) was -16.3%; in [1] (setting [22]) it was -19.1%.
With `CCNC(=O)[C@H]1O[C@@H](n2cnc3c(N)nc(NCCc4ccc(CCC(=O)O)cc4)nc32)[C@H](O)[C@H]1O`, the call in assay [12], in [13], in assay [14], in [15], in assay [16] and in [17] was inactive. In addition, the molecule was called inactive in [18], in [19] and in assay [20]. Besides, the activity change, negative = inhibition in assay [1] (at 57.5 µM (top of the series)) was -1.93% (inactive). Also, the values for the max response in assay [1] (setting [21]) and in assay [1] (setting [22]) were -4.53% and -7.25%, respectively.
Regarding `NCC1CCC(C(=O)O)CC1` (stereo unspecified), the figures for the activity change, negative = inhibition in [1] (at 25.7 µM (top of the series)) and in assay [1] (at 57.5 µM (top of the series)) were -1.26% (inactive) and 6.78% (inactive), respectively. The max response is -0.272% and 28.1% in [1] (setting [21]); -2.41% and 39.3% in assay [1] (setting [22]).
